Source: PubChem BioAssay
Tau fluor cs – Counterscreen qHTS for Inhibitors of Tau Fibril Formation, Fluorescence Polarization; tau K18 P301L Alexa594 fluorescence, heparin fibrillization; Potency, µM (highest dose often 57.7 µM), for the others: top-dose activity change, negative = decrease; 0.93% of 280,000 active; AID 1463, 2008; also: nearly all actives have a fitted effect of over 55% in size
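Human K18 P301L tau (15 uM unlabeled plus 0.24 uM Alexa 594-labeled, final) in 100 mM sodium acetate pH 7 was mixed with compound and 20 uM heparin and incubated 6 hr at 37 C.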
Tau fibril ThT – qHTS for Inhibitors of Tau Fibril Formation, Thioflavin T Binding. Microtubule-associated protein tau (Homo sapiens), P10636. recombinant tau K18 P301L (four-repeat tau fragment), heparin-induced fibrillization, ThT fluorescence. Potency, µM (highest dose often 57.4 µM), for the others: at the highest dose activity, negative = inhibition, hits mostly inhibitors. 2.1% of 270,000 active. AID 1460, 2008; also: nearly all actives have a fitted effect of over 55% in size
Target sequence (P10636 561-689 P618L limits assumed): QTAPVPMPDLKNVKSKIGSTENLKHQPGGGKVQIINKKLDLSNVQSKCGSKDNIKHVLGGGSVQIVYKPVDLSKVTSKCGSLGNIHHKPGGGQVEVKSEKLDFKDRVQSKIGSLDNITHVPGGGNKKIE
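Tau K18 P301L fragment (15 uM unlabeled plus 0.24 uM Alexa 594-labeled) in 100 mM sodium acetate pH 7 with compound, fibrillization induced by 20 uM heparin for 6 hr at 37 C. Thioflavin T (30 uM) added, fluorescence read after 1 hr (ex 450, em 510 nm).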
ALDH1A1 inh – qHTS Assay for Inhibitors of Aldehyde Dehydrogenase 1 (ALDH1A1); 7.3% of 220,000 active; Purified ALDH1A1, NADH fluorescence, propionaldehyde substrate; Potency, µM (highest dose often 75.3 µM), for inactives: at the top dose activity, negative = inhibition, hits mostly inhibitors; Aldehyde dehydrogenase 1A1 (Homo sapiens), P00352; active = well fitted inhibition curve with a large enough effect, not every such curve was filed as active; inconclusive = small, poorly fitted or top-dose-only effect, or another doubt; inactive = no such curve, though single readings can be large or run the other way;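 also: plate controls were no enzyme wells and a reference inhibitor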
HPGD block – qHTS Assay for Inhibitors of HPGD (15-Hydroxyprostaglandin Dehydrogenase); purified HPGD, NADH fluorescence kinetic, PGE2 substrate; 4.3% of 150,000 active; Potency, µM, for inactives: at the top dose activity change, negative = inhibition, usual class: inhibitors; active = well fitted inhibition curve with a large enough effect, not every such curve was filed as active; inconclusive = small, poorly fitted or top-dose-only effect, or another doubt; inactive = no such curve, though single readings can be large or run the other way
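NADH formation kinetics: reaction with 30 uM PGE2 and 1 mM NAD+ (final), 20 nM enzyme, Tris-HCl pH 8 with Tween 20, after 15 min compound preincubation at room temperature. Fluorescence change, last versus first of five reads.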
NPSR antag – qHTS Assay for Antagonists of the Neuropeptide S Receptor: cAMP Signal Transduction; Q6W5P4; CHO-NPSR cells, cAMP TR-FRET, antagonist mode; Potency, µM (highest dose often 38.3 µM), inactives show top-dose activity change, negative = inhibition, hits mostly inhibitors; 1% of 220,000 active; AID 1461, 2008; also: nearly all actives have a fitted effect of over 50% in size
Target sequence (Q6W5P4 whole entry, looked up): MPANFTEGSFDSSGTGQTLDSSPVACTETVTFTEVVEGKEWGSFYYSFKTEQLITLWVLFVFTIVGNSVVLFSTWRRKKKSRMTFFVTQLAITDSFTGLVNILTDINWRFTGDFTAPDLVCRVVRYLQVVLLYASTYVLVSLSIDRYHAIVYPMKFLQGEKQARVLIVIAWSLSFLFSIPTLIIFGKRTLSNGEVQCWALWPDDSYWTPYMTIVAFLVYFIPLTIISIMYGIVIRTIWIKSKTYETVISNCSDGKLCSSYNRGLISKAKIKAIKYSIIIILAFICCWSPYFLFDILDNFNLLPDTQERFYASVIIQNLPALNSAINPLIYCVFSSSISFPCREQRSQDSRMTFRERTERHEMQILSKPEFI
Tau FP inhib – qHTS for Inhibitors of Tau Fibril Formation, Fluorescence Polarization. K18 P301L tau heparin fibrillization, Alexa594 FP, 6 h. Potency, µM (titrated, usually from 57.7 µM), without a hit: at the top dose activity, negative = inhibition, usual class: inhibitors. 0.39% of 280,000 active. AID 1468, 2008. Microtubule-associated protein tau (Homo sapiens), P10636; also: nearly all actives have a fitted effect of over 55% in size
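FP of Alexa 594-tau after heparin (20 uM) induction. Substrate: human K18 P301L, 15 uM unlabeled, 0.24 uM labeled. Buffer 100 mM sodium acetate pH 7. 6 hr, 37 C.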
* hit, by the source's call; [ ] = another dose, or the depositor's remark. The list is not random: actives were taken first. Their share in the collection is about 9.5%. Unless noted, calls follow the shape of the dose curve; as a rule, active = well fitted curve in the direction sought with a large enough effect; inconclusive = small, poorly fitted or top-dose-only effect, or another doubt; inactive = no such curve, though single readings can be large; an effect the other way counts as inactive or inconclusive. Unless noted, % is scaled to controls: 0 for no effect and ±100 for the full control effect; potency is read from the fitted curve at half-maximal effect.

What do the screens show for `CCn1c(N2CCN(C(=S)Nc3ccc(OC)cc3)CC2)nc2ccccc21`?
Tau fluor cs: -28%; Tau fibril ThT: inconclusive; ALDH1A1 inh: -3%; NPSR antag: 18%; Tau FP inhib: -9%

Results for Cc1ccc(CN2C(=O)N/C(=C\c3ccc(N4CCOCC4)cc3)C2=O)cc1 ?
Tau fluor cs: inconclusive; Tau fibril ThT: -16%; ALDH1A1 inh: -3%; HPGD block: -8%; NPSR antag: -24%; Tau FP inhib: 17%

How did O=C(COc1ccccc1F)Nc1ccc(OCc2cc(=O)n3ccccc3n2)cc1 do in these assays?
Tau fluor cs: 9%; Tau fibril ThT: inconclusive; Tau FP inhib: 1%

Results for Cn1cccc1/C=N/NC(=O)CSc1nc2ccccc2n1C ?
Tau fluor cs: -16%; Tau fibril ThT: -5%; NPSR antag: 0%; Tau FP inhib: -12%

Results for O=C(c1cnn2c(C(F)(F)F)cc(-c3ccc4c(c3)OCO4)nc12)N1CCCCC1 ?
Tau fluor cs: 2%; Tau fibril ThT: 2%; ALDH1A1 inh: 2%; HPGD block: 2.8µM*; NPSR antag: -24%[46.1 µM]; Tau FP inhib: -3%

What do the screens show for `CN(C)c1ccc(/C=N/NC(=O)c2nonc2N)cc1[N+](=O)[O-]`?
Tau fluor cs: -18%; Tau fibril ThT: 16µM*; ALDH1A1 inh: 2µM*; NPSR antag: 21%; Tau FP inhib: 0%

How did CCOC(=O)c1c(C)[nH]c(C)c1S(=O)(=O)NCC(=O)NCc1ccccc1C do in these assays?
Tau fluor cs: 12%; Tau fibril ThT: 13%; Tau FP inhib: -1%

Results for Cc1nn(-c2ccccc2)c2c1C(c1ccc(O)c(O)c1)N1C(=N2)C(Nc2ccccc2)=Nc2ccccc21 (stereo not given) ?
Tau fluor cs: 14µM*[quencher]; Tau fibril ThT: inconclusive; ALDH1A1 inh: -4%; HPGD block: -7%; NPSR antag: inconclusive; Tau FP inhib: -10%

How did Cc1ccc(C(C)(C)C)cc1 do in these assays?
ALDH1A1 inh: 12%; HPGD block: -8%

What do the screens show for `CCCCc1nc2c(c3c1C[C@H](C)OC3)CN(C(=O)Cc1cccs1)CC2`?
Tau fluor cs: 1%[11.6 µM]; Tau fibril ThT: 4%[11.5 µM]; ALDH1A1 inh: 3%[13.5 µM]; HPGD block: -7%; Tau FP inhib: 0%[11.6 µM]

Results for CCC(C)NC(=O)c1ccc2c(c1)nc1n2CCCCC1 (stereo not given) ?
Tau fluor cs: -6%; Tau fibril ThT: -3%; Tau FP inhib: -5%

What do the screens show for `COC(=O)c1ccccc1Nc1cc(C)nc2nc(C)nn12`?
Tau fluor cs: -4%; Tau fibril ThT: -8%; ALDH1A1 inh: 22%; HPGD block: 1µM*; NPSR antag: 10%; Tau FP inhib: -3%

Results for COc1ccccc1-c1cc(=O)c2cc(O)ccc2o1 ?
Tau fluor cs: -15%; Tau fibril ThT: -18%; ALDH1A1 inh: 17%; HPGD block: 16µM*; Tau FP inhib: -7%

How did COc1ccc(CCNC(=O)CCn2c(SCC#N)nc3ccccc3c2=O)cc1OC do in these assays?
Tau fluor cs: -18%; Tau fibril ThT: -17%; ALDH1A1 inh: 20µM*; HPGD block: -2%; NPSR antag: inconclusive; Tau FP inhib: -16%

Results for Cc1nc(SCc2ccc(C(=O)O)cc2)c2c(C)c(C)sc2n1 ?
Tau fluor cs: 12%; NPSR antag: -15%; Tau FP inhib: 7%

How did O=C(COC(=O)c1cnccn1)c1ccc([N+](=O)[O-])cc1 do in these assays?
Tau fluor cs: -19%; Tau fibril ThT: 16µM*; NPSR antag: 10%; Tau FP inhib: inconclusive

How did C=C1CC[C@H](O)C/C1=C/C=C1\CCC[C@]2(C)[C@@H]([C@H](C)CCCC(C)(C)O)CC[C@@H]12 do in these assays?
Tau fluor cs: -9%; Tau fibril ThT: -10%; ALDH1A1 inh: 8%; HPGD block: -4%; Tau FP inhib: 3%

How did Cc1cc(Cl)ccc1N=C1N=C(N)c2ccccc21 do in these assays?
Tau fluor cs: -9%; Tau fibril ThT: -16%; ALDH1A1 inh: 5%; HPGD block: -9%; NPSR antag: -31%; Tau FP inhib: -1%

What do the screens show for `Cc1ccc(NCC(=O)N/N=C/c2cc3ccccc3nc2Cl)cc1`?
Tau fluor cs: inconclusive; Tau fibril ThT: 18µM*; ALDH1A1 inh: 10µM*; HPGD block: -14%; NPSR antag: -12%[46.1 µM]; Tau FP inhib: 2%

How did CCOC(=O)c1c(C)c(-c2ccccc2)n(CC(=O)NCc2cccc(OC)c2)c1C do in these assays?
Tau fluor cs: 1%; Tau fibril ThT: 4%; Tau FP inhib: 1%

What do the screens show for `CC1=NOC(=O)/C1=C\c1ccc(-c2ccc(Cl)cc2Cl)o1`?
Tau fluor cs: inconclusive; Tau fibril ThT: 20µM*; ALDH1A1 inh: 10µM*; HPGD block: 1.8µM*; NPSR antag: inconclusive; Tau FP inhib: -5%

What do the screens show for `Cc1ccc(-n2cccc2C(=S)N=P(N(C)C)(N(C)C)N(C)C)cc1`?
Tau fluor cs: -12%; Tau fibril ThT: -20%; ALDH1A1 inh: 10µM*; HPGD block: inconclusive; NPSR antag: -10%[46.1 µM]; Tau FP inhib: -2%

How did C=CCN1C(=O)C(C)(C)Nc2ccccc21 do in these assays?
Tau fluor cs: 1%; Tau fibril ThT: -5%; ALDH1A1 inh: -4%; HPGD block: -6%; NPSR antag: -1%[46.1 µM]; Tau FP inhib: 2%

Results for CCOC(=O)c1ccc(N=C2C(=S)N(c3ccc(C(=O)OCC)cc3)C(=N)N2/N=C/c2ccccc2)cc1 ?
Tau fluor cs: inconclusive; Tau fibril ThT: inconclusive; ALDH1A1 inh: 2µM*; HPGD block: 22µM*; NPSR antag: -17%; Tau FP inhib: 14%

How did CN(C(=O)CSc1nc2ccccc2n1CCc1ccccc1)C1CCS(=O)(=O)C1 (stereo not given) do in these assays?
Tau fluor cs: -14%; Tau fibril ThT: -18%; ALDH1A1 inh: 22µM*; HPGD block: -14%; NPSR antag: -8%[46.1 µM]; Tau FP inhib: 1%
